Reference: PubChem BioAssay (EPA / NIEHS)
Results filed as inconclusive are left out. Some compounds were tested as several samples or in several runs, with calls that do not always agree. Calls of active or inactive are those of the source. The calls were made as follows, unless noted: active = hit-call score of the fitted dose curve at least 0.9, where 1 is the maximum; inactive = score below 0.9.

How the values were obtained:
[1] = CCTE_Shafer_MEA_acute_LDH: CCTE's Lactate Dehydrogenase Assay for Cytotoxicity in the Neural Acute Assay, Shafer Lab (AID 2284086; active = hit-call score of the fitted dose curve at least 0.9, where 1 is the maximum;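 also: active means LDH release rises above DMSO vehicle level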)
Summary of the method: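 Medium collected from MEA wells of primary rat cortical cultures (DIV 13 or 15) immediately after 40 min chemical exposure is assayed spectrophotometrically for lactate dehydrogenase activity. Endpoint fitted in positive direction versus DMSO.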

[2] = CCTE_Shafer_MEA_dev_network_spike_number: CCTE's Neural Network Formation Assay for Number of Network Spikes, Shafer Lab (AID 2284048);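 also: synchronized bursts across electrodes counted on days 5 7 9 12 and integrated as AUC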
Summary of the method: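 Rat cortical primary cultures on 48-well MEA (16 electrodes/well); continuous exposure DIV 0–12, full medium and treatment exchange DIV 5, 9. Readout: network spike count, AxIS adaptive detection, recordings DIV 5/7/9/12 collapsed to AUC; loss-of-signal fit, DMSO baseline.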

[3] = CCTE_Shafer_MEA_dev_spike_duration_mean: CCTE's Neural Network Formation Assay for Mean Spike Duration, Shafer Lab (AID 2284051);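 also: mean network spike duration pooled as area under curve over DIV 5 to 12 recordings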
Summary of the method: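 Spontaneous activity was recorded on days 5, 7, 9 and 12 from rat cortical cultures grown on microelectrode arrays and dosed continuously from day 0, with media and compound renewed after the DIV 5 and 9 recordings. Network-spike duration was collapsed by area under the curve.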

[4] = CCTE_Shafer_MEA_dev_network_spike_duration_std: CCTE's Neural Network Formation Assay for Standard Deviation of Network Spike Duration, Shafer Lab (AID 2284052);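 also: hits are decreases in network spike duration SD versus DMSO vehicle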
Summary of the method: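 Network spike duration variability was collapsed across recordings on days 5, 7, 9 and 12 by trapezoidal area-under-curve and fitted downward against DMSO. Cultures were rat cortical neurons on PEI-coated MEA plates, dosed continuously from plating, refed with compound DIV 5/9.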

[5] = CCTE_Shafer_MEA_dev_per_network_spike_spike_number_mean: CCTE's Neural Network Formation Assay for Mean Number of Spikes in a Network Spike, Shafer Lab (AID 2284053)
Summary of the method: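 Mean spike count within each network spike, taken in a 0.05 s window at its peak, was recorded on days 5, 7, 9 and 12 and integrated as trapezoidal area under the curve. Rat cortical cultures on MEA plates received continuous compound from day 0, refreshed at medium changes on DIV 5 and 9.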

[6] = CCTE_Shafer_MEA_dev_per_network_spike_spike_percent: CCTE's Neural Network Formation Assay for Percent of Spikes in a Network Spike, Shafer Lab (AID 2284054)
Summary of the method: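 Read-out: percent of spikes falling in a 0.05 s window at network-spike peak, from spontaneous MEA recordings on days 5, 7, 9 and 12; trapezoidal AUC; loss of signal versus DMSO. Rat cortical cultures, compound present throughout.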

[7] = CCTE_Shafer_MEA_dev_LDH: CCTE's Lactate Dehydrogenase Assay for Cytotoxicity in the Neural Network Formation Assay, Shafer Lab (AID 2284068; active = hit-call score of the fitted dose curve at least 0.9, where 1 is the maximum;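 also: exposure for twelve days from plating with re-dosing on DIV 5 and 9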)
Summary of the method: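 Primary rat cortical neurons were cultured on PEI-coated MEA plates and exposed from plating through day 12, with compound renewed at medium changes on DIV 5 and 9. LDH activity was read spectrophotometrically; loss of signal versus DMSO indicates reduced viability.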

[8] = CCTE_Shafer_MEA_dev_AB: CCTE's Alamar Blue Assay for Cytotoxicity in the Neural Network Formation Assay, Shafer Lab (AID 2284083; active = hit-call score of the fitted dose curve at least 0.9, where 1 is the maximum;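 also: resazurin reduction fluorescence as viability of cultured neurons; twelve days of exposure from plating with re-dosing on DIV 5 and 9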)
Summary of the method: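 Resazurin fluorescence, relative to DMSO, gauges viability after twelve days of exposure that began at plating of rat cortical neurons (1.5 x 10^5 cells/well, 48-well MEA); treatment renewed with full medium exchange on DIV 5 and 9.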

[9] = CCTE_Shafer_MEA_dev_mutual_information_norm: CCTE's Neural Network Formation Assay for Mutual Information Normalization, Shafer Lab (AID 2284091)
Summary of the method: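 Neurons from rat cortex were seeded at 1.5 x 10^5 cells/well onto PEI-coated MEAs in a laminin drop, then exposed to compound from day 0 for twelve days. Network recordings on four days gave mutual information, summarised by AUC relative to DMSO.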

[10] = CCTE_Shafer_MEA_dev_correlation_coefficient_mean: CCTE's Neural Network Formation Assay for Mean Correlation Coefficient, Shafer Lab (AID 2284093);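 as to AC50: well mean pairwise spike train correlation integrated as AUC over recording days 5 to 12; potency fitted for loss of correlation relative to DMSO vehicle wells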
Summary of the method: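 Primary rat cortical neurons on PEI-coated 48-well MEA plates (16 electrodes/well) were exposed from plating day 0 through DIV12, with compound renewed at DIV5 and 9. Pairwise spike correlations were averaged per well; trapezoidal AUC across DIV5, 7, 9, 12.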

[11] = CCTE_Mundy_HCI_Cortical_Synap_Neur_Matur_NeuriteSpotCountPerNeuriteLength: CCTE's Synaptogenesis and Neurite Maturation Assay in rat cortical cells for Neurite Spot Count per Neurite Length, Mundy Lab (AID 2284210)
Summary of the method: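 Read-out: synaptophysin puncta counted along MAP2-stained neurites, normalised to neurite length, by automated high-content imaging. Rat cortical cells; AraC DIV 5; chemical dosing DIV 7; termination DIV 12. DMSO baseline.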

[12] = IUF_NPC1b_proliferation_BrdU_72hr: Leibniz Research Institute for Environmental Medicine (IUF) 72-hour Neural Progenitor Cell Bromodeoxyuridine (BrdU) Proliferation Assay (NPC1b) (AID 2284207)
Summary of the method: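 Luminescent BrdU ELISA measured DNA synthesis during the last 16 h of a 72 h exposure of primary human neural progenitor spheres grown with EGF and FGF. Signal was fitted relative to DMSO controls.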

[13] = IUF_NPC1a_proliferation_area_72hr: Leibniz Research Institute for Environmental Medicine (IUF) 72-hour Neural Progenitor Cell Proliferation Area Assay (NPC1a) (AID 2284208)
Summary of the method: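 Read-out: increase in sphere area over 72 h by automated phase-contrast imaging, fitted in positive direction versus DMSO baseline. One hNPC sphere (0.25-0.35 mm) per well in EGF/FGF medium; growth-factor withdrawal served as positive control.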

[14] = IUF_NPC1_viability_72hr: Viability Assessment at 72 hours in the Leibniz Research Institute for Environmental Medicine (IUF) Neural Progenitor Cell Proliferation Assay (NPC1) (AID 2284209)
Summary of the method: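 Spheres of primary human neural progenitors were plated singly in proliferation medium and treated for 72 h. Mitochondrial reduction of resazurin was then measured by fluorescence and analysed against DMSO controls.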

For `CCCCC(CC)C(=O)OCCOCCOCCOC(=O)C(CC)CCCC` (stereo not given), the outcome [1] was “inactive”.
For `OC(O)(C(F)C(O)(O)C(F)(F)F)C(F)(F)F`, the outcome [2] was “inactive”, the outcome [3] was “inactive” and the outcome [4] was “inactive”. For the same compound, the outcome [5] was “inactive”, the outcome [6] was “inactive” and the outcome [7] was “inactive”. For the same compound, the outcome [8] was “inactive”, the outcome [9] was “inactive” and the AC50 [10] was 2.98 µM (active). The outcome [10] was “inactive”.
In the case of `CCOc1ccc2[nH]cc(C(=O)NCc3ccccc3)c(=O)c2n1`, the outcome [2] is reported as “inactive”, the outcome [3] is reported as “inactive” and the outcome [4] is reported as “inactive”. The outcome [5] was “inactive”, the outcome [6] was “inactive” and the outcome [8] was “inactive”. For the same compound, the outcome [9] was “inactive” and the outcome [10] was “inactive”.
In the case of `C[C@]12C=CC(=O)C=C1CC[C@H]1[C@@H]3C[C@@H](O)[C@](O)(C(=O)CO)[C@@]3(C)C[C@H](O)[C@@]12F`, the outcome [2] is reported as “inactive”, the outcome [3] is reported as “inactive” and the outcome [4] is reported as “inactive”. For the same compound, the outcome [5] was “inactive”, the AC50 [6] was 570 nM (active) and the outcome [7] was “inactive”. For the same compound, the outcome [8] was “inactive”, the outcome [9] was “inactive” and the AC50 [10] was 0.202 µM (active). For the same compound, the AC50 [11] was 23.9 µM (active).
In the case of `O=C(Cl)C(F)(F)C(F)(F)C(F)(F)C(=O)Cl`, the outcome [2] is reported as “inactive”, the outcome [3] is reported as “inactive” and the outcome [4] is reported as “inactive”. The outcome [5] was “inactive”, the outcome [6] was “inactive” and the outcome [8] was “inactive”. The outcome [9] was “inactive” and the outcome [10] was “inactive”.
For `Cn1cc[nH]c1=S`, the outcome [2] was “inactive”, the outcome [3] was “inactive” and the outcome [4] was “inactive”. For the same compound, the outcome [5] was “inactive”, the outcome [6] was “inactive” and the AC50 [7] was 46.6 nM (active). For the same compound, the outcome [8] was “inactive”, the outcome [9] was “inactive” and the outcome [10] was “inactive”. The outcome [12] was “inactive”, the outcome [13] was “inactive” and the outcome [14] was “inactive”. For the same compound, the outcome [11] was “inactive”.
